Each structure is given as a SMILES string. Records with an inconclusive call do not appear. A call without a number means that no potency is given here. Active and inactive are the calls of the source. Calls come from the whole dose curve; as a rule, active = well fitted inhibition curve with a large enough effect; inconclusive = small, poorly fitted or top-dose-only effect; inactive = flat fitted curve, though single readings scatter.

In the test the target is Aldehyde dehydrogenase, mitochondrial (Homo sapiens) (UniProt P05091). As to the kind of experiment: qHTS for Inhibitors of the Aldehyde Dehydrogenase Family (ALDH2) Primary screen (AID 2061308). Note: nearly all actives have a fitted effect of over 55% in size. The conditions noted are these: ALDH2 enzyme inhibition qHTS, 1536-well; series mostly up to 56 µM.
Regarding `S=P(c1ccccc1)(c1ccccc1)c1c[n+](C/C=C/c2ccccc2)c2ccccn12`, the Potency entry was “inactive”.
For `CC1=C(C(=O)n2ccc3ccccc32)C(c2ccccc2Br)N=C(Nc2nc3ccccc3o2)N1` (stereo not given) the value was “inactive”; for `O=C(CNC(=O)c1ccc(-c2ccccc2)cc1)OC(C(=O)Nc1cc(C(F)(F)F)ccc1Cl)c1ccccc1` (stereo not given), “inactive”.
The value for `COc1ccc(-n2ncc3c2CCCC3NC(=O)c2ccc3ncccc3c2)cc1` (stereo not given) was “inactive”; that for `COc1cc2ncnc(Nc3cccc(O)c3)c2cc1OC` was “inactive”.
The value for `Fc1cccc(-c2nc3ccccc3s2)c1` was “inactive”; that for `C=C1C(=O)O[C@H]2C1CCC(C)=C1C(=O)C=C(C)[C@@]12O` (stereo not given in full) was “inactive”.
`COc1ccc(C(=O)Nc2ccc(-c3nc4ccccc4[nH]3)cc2)cc1OC`: the Potency entry is “inactive”.
The value for `C=C(NC(=O)C(=C)NC(=O)c1csc(C2=NC3c4csc(n4)C4NC(=O)c5csc(n5)C(C(C)(O)C(C)O)NC(=O)C5CSC(=N5)/C(=C/C)NC(=O)C(C(C)O)NC(=O)c5csc(n5)C3(CC2)NC(=O)C(C)NC(=O)C(=C)NC(=O)C(C)NC(=O)C(C(C)CC)NC2C=Cc3c(C(C)O)cc(nc3C2O)C(=O)OC4C)n1)C(N)=O` (stereo not given) was “inactive”.
The value for `COc1ccc(CNc2ccc(S(=O)(=O)Nc3nccs3)cc2)c(O)c1` was “inactive”; that for `O=S(=O)(c1ccc2c(c1)OCCO2)N1CCN(S(=O)(=O)c2cccc3cccnc23)CC1` was “inactive”.
In the case of `CCn1cnc2c(Nc3cccc(Cl)c3)nc(C#N)nc21`, the Potency entry is “inactive”.
The value for `COc1ccc(-c2nnc3n2N=C(c2ccc(OC)c(OC)c2)CS3)c(OC)c1` was “inactive”; that for `Cc1cc(NC(=O)Nc2nnc(-c3ccncc3)s2)ccc1F` was “inactive”.
For `c1nc(NCCc2cnc[nH]2)c2cc(-c3ccc4c(c3)OCO4)ccc2n1` the value was “inactive”; for `CCC(=O)NC(c1cccs1)c1cc(Br)c2cccnc2c1O` (stereo not given), “inactive”.
On to `CN1C2CCC1CC(OC(=O)[C@H](CO)c1ccccc1)C2` (stereo not given in full), for which the Potency result is “inactive”.
For `Nc1cc(NC(=O)Nc2nnc(-c3ccncc3)s2)ccc1Cl`, the Potency entry was “inactive”.
The value for `O=S(=O)(NC1CCN(S(=O)(=O)c2ccc3c(c2)OCCO3)C1)c1c(F)cccc1F` (stereo not given) was “inactive”; that for `COc1cc(F)c(S(=O)(=O)N2CCCN(S(=O)(=O)c3ccc(NC(C)=O)cc3)CC2)c(F)c1` was “inactive”; that for `Cc1cc2c(s1)c1cnn(Cc3cccc(Cl)c3)c(=O)c1n2C` was “inactive”.
The value for `O=C1CCCC2CC(Nc3nc4ccccc4o3)CC(c3ccccc3)C12` (stereo not given) was “inactive”.
For `O=C(OCC#CCSc1nnc(-c2cccs2)o1)c1ccc(F)cc1` the value was “inactive”; for `Cc1ccc(-c2ccc(=O)n(CC(=O)NCCCN(C)C)n2)cc1`, “inactive”.
For `O=C(OCC#CCSc1nnc(-c2cccc3ccccc23)o1)c1sc2ccccc2c1Cl`, the Potency result is “inactive”.
Turning to `COc1ccc(NC(=O)c2cnn3c(C)cc(C)nc23)cc1`, the Potency entry was “inactive”.
Turning to `O=C1CCCC2=C1C(c1[nH]ncc1Cl)NC(=NCc1cccnc1)N2` (stereo not given), the Potency entry is “inactive”.
The value for `CC(=O)N[C@H](C(=O)N[C@@H](C)C(=O)N[C@H](C#N)CC(=O)O)C(C)C` was “inactive”.
The value for `COc1ccc(C(=O)Nc2nc(-c3ccccc3)cs2)cc1NS(=O)(=O)c1ccc(C)cc1` was “inactive”.
On to `Cc1cc(Nc2nc(-c3ccccc3)nc3ccccc23)n[nH]1`, for which the Potency result was “inactive”.
For `Fc1cccc(CNc2ncnc3ccc(-c4ccoc4)cc23)c1` the value was “inactive”; for `O=C(NC1CCCc2c1cnn2-c1ccc(F)cc1F)c1ccccc1` (stereo not given), “inactive”; for `CC1(C)CC(=O)C2=C(C1)NC(Nc1nc3ccccc3o1)=NC21CCCC1`, “inactive”.
The value for `COC(=O)c1ccc(O)c2ncccc12` was “inactive”; that for `CCNC(=O)c1ccc(-c2ccc3ncnc(NCC(C)(C)C)c3c2)o1` was “inactive”.
With `COc1cc(NC(=O)c2cnn3c(C)cc(C)nc23)cc(OC)c1OC`, the Potency entry is “inactive”.
The value for `Cc1cc(C)n2ncc(C(=O)Nc3ccncc3)c2n1` was “inactive”.
The value for `CC(=O)Nc1ccc(S(=O)(=O)N2CCCN(S(=O)(=O)c3ccc4c(c3)OCCO4)CC2)cc1` was “inactive”.
Take `COCCN(CCOC)c1nc(C)nc2c1nc(-c1ccccc1)n2CCN1CCOCC1`: the Potency entry is “inactive”.
On to `O=C1c2ccc(Nc3ccc(F)cc3F)cc2CCc2ccc(OCC(O)CO)cc21` (stereo not given), for which the Potency entry is “inactive”.

(Values after PubChem BioAssay (NCATS).)
